According to PubChem BioAssay AID651612 (The Scripps Research Institute Molecular Screening Center, 2012):
The campaign covered roughly 2,200 compounds. About 1,500 (68%) were called active. Rule as the data show it: active = inhibition above about 23%; inactive = the rest. The set was probably picked from earlier hits. Only a sample is shown.

target: Perilipin-5 (Homo sapiens) + 1-acylglycerol-3-phosphate O-acyltransferase ABHD5 (Homo sapiens) (UniProt Q00G26+Q8WTS1); experiment: blockers of ABHD5 binding to perilipin-5 – biochemical, luminescence, confirmation (AID 651612); details: biochemical ABHD5-PLIN5 interaction, at 4 µM, stronger effect = higher value;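 also: 0% = DMSO vehicle wells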
Sequence (Q00G26 whole entry, looked up): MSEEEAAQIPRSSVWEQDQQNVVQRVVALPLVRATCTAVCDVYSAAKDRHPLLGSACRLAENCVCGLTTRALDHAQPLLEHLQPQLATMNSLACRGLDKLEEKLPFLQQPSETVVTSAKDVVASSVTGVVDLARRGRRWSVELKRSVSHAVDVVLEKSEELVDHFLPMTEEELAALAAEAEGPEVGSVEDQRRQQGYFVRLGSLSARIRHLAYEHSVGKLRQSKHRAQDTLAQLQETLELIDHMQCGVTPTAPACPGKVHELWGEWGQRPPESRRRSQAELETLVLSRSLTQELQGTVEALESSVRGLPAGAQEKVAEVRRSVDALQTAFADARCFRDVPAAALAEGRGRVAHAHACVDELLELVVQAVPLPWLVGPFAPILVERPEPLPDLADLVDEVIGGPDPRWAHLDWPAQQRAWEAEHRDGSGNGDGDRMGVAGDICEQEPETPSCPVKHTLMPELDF
Sequence (Q8WTS1 whole entry, looked up): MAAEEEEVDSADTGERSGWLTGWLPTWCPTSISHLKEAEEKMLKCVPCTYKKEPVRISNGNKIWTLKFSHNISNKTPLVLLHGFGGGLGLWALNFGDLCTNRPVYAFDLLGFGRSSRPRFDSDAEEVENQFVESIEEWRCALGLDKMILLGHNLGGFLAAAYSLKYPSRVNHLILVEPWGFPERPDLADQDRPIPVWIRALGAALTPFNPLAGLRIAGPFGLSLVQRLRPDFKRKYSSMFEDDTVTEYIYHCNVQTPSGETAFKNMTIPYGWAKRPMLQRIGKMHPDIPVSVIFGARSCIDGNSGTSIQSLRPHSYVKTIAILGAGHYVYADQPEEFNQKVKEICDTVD

Compound	inhibition
Cc1c(CCOC(=O)CC23CC4CC(CC(C)(C4)C2)C3)sc[n+]1Cc1ccc([N+](=O)[O-])cc1	16.8% (inactive)
COc1ccc(CNC(=O)/C(C#N)=C/c2cccc(OC)c2OC)cc1	56.6% (active)
Cc1csc(NC(=O)NC2(C(F)(F)F)Oc3ccccc3O2)n1	92.4% (active)
CC1(C(=O)NCc2cccc3ccccc23)CCN1Cc1ccc(-c2ccccc2)o1 (stereo unspecified)	16.1% (inactive)
O=C1/C(=C\c2ccc([N+](=O)[O-])cc2)CS(=O)(=O)C/C1=C/c1ccc([N+](=O)[O-])cc1	103% (active)
CCOC(=O)C(=Cc1ccccc1OC)C(=O)OCC	60.3% (active)
Cc1cc(-c2n[nH]c(=S)n2/N=C/C(Br)=C/c2ccccc2)n[nH]1	63% (active)
CCN1/C(=C\c2ccc3ccccc3[n+]2CC)Sc2cc(C)ccc21	16.8% (inactive)
COC(=O)c1nc(NC(=O)c2ccc(C(C)(C)C)cc2)n[nH]1	10.3% (inactive)
NC(=O)c1nsc(C(=O)N(CC(=O)NCc2ccc(F)cc2)Cc2ccco2)c1N	4.49% (inactive)
COc1ccc(C(C[N+](=O)[O-])n2nc(C)cc2C)cc1 (stereo unspecified)	62.2% (active)
COC(=O)c1cnn2c(C(F)(F)F)cc(-c3ccco3)nc12	14% (inactive)
C[C@@H]1C[C@@H]2O[C@H]2/C=C\C=C\C(=O)Cc2c(Cl)c(O)cc(O)c2C(=O)O1	53.1% (active)
CCN(CCCNC(=O)c1ccc2c(c1)NC(=O)CN2C)c1cccc(C)c1	50.9% (active)
Cc1cccc(CS(=O)(=O)c2ncc(Cl)c(C(=O)Nc3ccc(F)cc3)n2)c1	82.7% (active)
COc1ccc2c(c1)c(=Cc1ccc(N(C)C)cc1)c1cc(-c3ccccc3)[n+](C)n12	28.5% (active)
Cc1ccc2nc(-c3ccco3)c(Cc3cccc(Cl)c3)n2c1	26.5% (active)
Nc1cccc(OCCCCCOc2cccc(N)c2)c1	3.48% (inactive)
CC1(C)CCSC(/C=C/c2ccccc2)=N1	77.3% (active)
Cc1cccc(C=CC(=O)c2ccc(Cl)cc2)c1	84.9% (active)
Cc1cccc(NC(=O)c2ccc3nsnc3c2)c1C	2.22% (inactive)
O=C1/C(=C\c2ccc(O)cc2)CCC1CNc1ccc(Cl)cc1 (stereo unspecified)	25.6% (active)

Compound	inhibition
Cc1ccc(NC(=O)Cn2sc3ccccc3c2=O)cc1	74% (active)
COc1ccc(N/C=C(\C2OC(=O)c3ccccc32)[N+](=O)[O-])cc1 (stereo unspecified)	9.16% (inactive)
Cc1ccc(NC(=O)c2cc(-c3ccc(C)o3)nc3ccccc23)nc1	24% (active)
CCn1c(SC)nc(O)c(C(c2ccc(OC)c(O)c2)c2c(O)nc(SC)n(CC)c2=O)c1=O	62% (active)
Cc1cccc(C)c1NC(=O)C(c1cccc2ccccc12)n1c(=O)c(-c2ccco2)nc2ccccc21 (stereo unspecified)	53% (active)
O=C(NNc1ccccn1)c1ccc(Cl)nc1	2.34% (inactive)
O=C(O)c1ccc2c(c1)C(=O)N(c1ccc(/C=C/C(=O)c3ccccc3)cc1)C2=O	94.7% (active)
CSc1nnc(NC(=O)c2nc(S(=O)(=O)Cc3ccc(C)cc3)ncc2Cl)s1	79.6% (active)
CN1CCC[C@@H]1CCO[C@](C)(c1ccccc1)c1ccc(Cl)cc1	27.9% (active)
Cc1ccc(SC(CC(=O)c2ccc(C(C)(C)C)cc2)C(=O)O)cc1 (stereo unspecified)	36.4% (active)
Cc1cccc(C)c1NC(=O)C(Cl)C(=O)c1ccccc1 (stereo unspecified)	68.9% (active)
CCc1ccc(NC(=O)CSc2nnc(-c3cnccn3)n2Cc2ccco2)cc1	19.6% (inactive)
Cc1cc2c(c(=O)n1Cc1ccco1)C(c1ccccc1)C(C#N)=C(N)O2 (stereo unspecified)	19% (inactive)
COc1cccc2sc(N(CCCN(C)C)C(=O)C(c3ccccc3)c3ccccc3)nc12	18.3% (inactive)
O=C1C=C(c2ccc(Cl)cc2)C(=O)N1Nc1ccccc1	102% (active)
Cc1ccc(Cc2c(-c3ccco3)nc3ccc(Cl)cn23)cc1	32.4% (active)
O=C(Nc1nc(-c2ccco2)c(-c2ccco2)s1)c1ccco1	60.6% (active)
CC(C)(C)C1C/C(=C/c2ccco2)C(=O)/C(=C/c2ccco2)C1 (stereo unspecified)	77.8% (active)
O=C(Nc1ccccc1Cl)/C(Cl)=C(\Cl)S(=O)c1ccccc1 (stereo unspecified)	101% (active)
O=c1[nH]c(/C=C\c2cccc(C(F)(F)F)c2)nc(O)c1[N+](=O)[O-]	83.9% (active)
COC(C/C=C/C(=O)[C@@H](C)OCc1ccccc1)OC	41.6% (active)
CCCOc1ccc(C(=O)C(CCC(CNCC)C(=O)c2ccc(OCCC)cc2)CNCC)cc1 (stereo unspecified)	19.7% (inactive)

Compound	inhibition
O=C(Cn1nc(CNc2ccc(Cl)cc2)[n+]2c1CCCCC2)c1ccc(Cl)cc1	19.8% (inactive)
Cc1nc2sc(C(c3ccco3)N3CCOCC3)c(O)n2n1 (stereo unspecified)	5.85% (inactive)
C=C1C(=O)[C@]23C[C@H]1CCC2[C@@]1(C)C(C[C@@H]3O)[C@](C)(C(=O)O)CC[C@@H]1O (stereo partly specified)	34.6% (active)
O=C(/C=C/c1ccc(Cl)c([N+](=O)[O-])c1)c1ccc(O)cc1	90.2% (active)
CCOC(=O)C(=Cc1ccccc1)C(=O)c1ccccc1	98.5% (active)
CC1=CC(C)(C)Nc2ccc(OC(=O)CN3C(=O)C4CCCCC4C3=O)cc21 (stereo unspecified)	83.2% (active)
CCN(CC)CCN(C(=O)c1ccc2c(c1)CCCC2)c1nc2c(OC)cccc2s1	7.79% (inactive)
CN(C)CCCNC(=O)/C=C/c1ccc(OCc2c(F)cccc2Cl)cc1	10.8% (inactive)
O=C(/C(=C/c1cccc(Cl)c1)c1nc2ccccc2[nH]1)c1ccccc1	98.9% (active)
Cc1cc(C)c(NC(=O)C[N+](C)(C)CC(O)COc2cccc3ccccc23)c(C)c1 (stereo unspecified)	22.2% (active)
O=C(NNc1c2ccccc2nc2ccccc12)c1cc2ccccc2cc1O	35.2% (active)
COc1ccccc1-n1nnnc1S(=O)(=O)Cc1ccc(Cl)cc1	49.7% (active)
Cc1cccc(NC(=O)c2nc(S(=O)(=O)Cc3ccccc3)ncc2Cl)c1	90.7% (active)
c1ccc(CCC2=NCCn3cccc32)cc1	28.8% (active)
CCC(C(=O)OCCN(CC)CC)c1ccccc1 (stereo unspecified)	79.4% (active)
Cn1sc(=O)c2cc(S(=O)(=O)NC3CC3)ccc21	34.2% (active)
CC1(Oc2ccccc2-c2ccno2)CCN(Cc2ccc(-c3ccccc3)o2)C1 (stereo unspecified)	16.2% (inactive)
CCCCOC(=O)CNc1nnc(SCC(=O)OCC)[nH]c1=O	69.3% (active)
O=C(CCN1CCc2ccccc2C(O)(c2ccccc2)C1)c1ccc2c(c1)OCCO2 (stereo unspecified)	51.6% (active)
OC(CNCC1CCCO1)Cn1c2ccc(Br)cc2c2cc(Br)ccc21 (stereo unspecified)	12.6% (inactive)
O=C(Nc1ccccc1)c1nnsc1S(=O)(=O)c1ccc(Cl)cc1	64.1% (active)
O=C(/C=C/c1ccc(Cl)cc1Cl)c1cccnc1	98.6% (active)

Compound	inhibition
CCS(=O)(=O)Nc1ccc(C2=NN(S(=O)(=O)c3ccc(F)cc3)C(c3ccco3)C2)cc1 (stereo unspecified)	10.4% (inactive)
O=C1C=CC(=O)N1c1ccc(N2CCCCC2)cc1	36.2% (active)
Cc1ccn(C(CC(=O)c2ccc(Br)cc2)C(=O)O)n1 (stereo unspecified)	6% (inactive)
COCCN(CCOC)c1nc(N)c2c(N)nc3c(c2c1C#N)CC(=O)N3Cc1ccc(Cl)cc1	32.1% (active)
CC1Cc2ccccc2N1CC(=O)Nc1ccc(S(N)(=O)=O)cc1 (stereo unspecified)	7.58% (inactive)
O=C(CCl)Nc1ccc(Sc2ccc(NC(=O)CCl)cc2)cc1	40.2% (active)
CC1=CC(C)(C)Nc2ccc(OC(=O)C(Cc3ccccc3)N3C(=O)C4CCCCC4C3=O)cc21 (stereo unspecified)	-3.56% (inactive)
COc1ccc(-c2cc(C(F)(F)F)nc(S(C)(=O)=O)n2)cc1OC	52.6% (active)
O=C(NC1CCCCC1)C(c1cc2ccccc2o1)n1c(=O)c(-c2ccco2)nc2ccccc21 (stereo unspecified)	80.4% (active)
N#Cc1ccccc1S(=O)(=O)N1CCN(Cc2c(O)ccc3ccccc23)CC1	53% (active)
C=C(C)C(=O)O[C@H]1C/C(C)=C\C(=O)/C=C(\C)[C@H](O)[C@@H]2OC(=O)C(=C)[C@@H]21	45.7% (active)
O=[N+]([O-])c1c(NCCO)cc(Sc2nc3ccccc3s2)c2nonc12	51.7% (active)
COc1ccc(-n2cc(CNC3CCOCC3)c(-c3cccc(F)c3)n2)cc1	2.9% (inactive)
O=C(c1cccnc1)N(c1cc2sc(=O)oc2c2ccccc12)S(=O)(=O)c1ccccc1	-3.41% (inactive)
O=C(NCCOCc1ccc(Cl)cc1)c1ncn[nH]1	6.41% (inactive)
N#Cc1ccc(C(C(=O)NCc2ccccc2)n2c(=O)c(-c3ccco3)nc3ccccc32)cc1 (stereo unspecified)	91.9% (active)
COc1ccc(/C=C/C(=O)c2ccc(NS(=O)(=O)c3ccc(C)cc3)cc2)cc1O	55.4% (active)
CCN1CCC(O)(/C=C/c2ccc(C)cc2)C(C(=O)/C=C/c2ccc(C)cc2)C1 (stereo unspecified)	90.5% (active)
Cc1ccc(CS(=O)(=O)c2ncc(Cl)c(C(=O)Nc3nnc(C)s3)n2)cc1	79.9% (active)
O=C(N/N=C/C=C/c1ccco1)c1cccs1	40.2% (active)
O=[N+]([O-])/C=C/c1ccc2c(ccn2Cc2ccccc2)c1	103% (active)
O=C(/C=C(O)/C=C/c1ccc(O)cc1)/C=C/c1ccc(O)cc1	63.4% (active)

Compound	inhibition
COc1ccc2c(c1OC)C(=O)OC2Nc1nc(-c2ccccc2)cs1 (stereo unspecified)	61.3% (active)
Cc1nnnn1/C(=C\c1ccccc1)C(=O)OCC(=O)N1CC2(C)CC1CC(C)(C)C2 (stereo unspecified)	54.9% (active)
Cc1ccc(-n2nc(-c3ccco3)cc2C(=O)NCc2cccnc2)cc1	38.1% (active)
Cc1[nH]c(=O)c(C(=O)/C=C/c2ccccc2)c2c1CCCC2	56.5% (active)
CC(=O)N(c1ccc2oc(=O)sc2c1)S(=O)(=O)c1ccc(C)cc1	-52.7% (inactive)
O=C1C(Cl)=C(Oc2ccccc2)C(=O)c2ccccc21	85.3% (active)
CC(=O)c1ccc(NC(=O)CCc2nnc3ccc(NCc4ccco4)nn23)cc1	9.27% (inactive)
COc1ccccc1C1/C(=C(/O)c2ccc(C)cc2)C(=O)C(=O)N1Cc1ccco1 (stereo unspecified)	2.17% (inactive)
COc1ccc(CCNC(=O)c2nnc(CS(=O)(=O)c3ccccc3)o2)cc1OC	6.71% (inactive)
C[C@@H](CN1CCC[C@H]1CN1C(N)=NC[C@@H]1Cc1ccccc1)N1C[C@@H](Cc2ccccc2)N(CCCC2CCCC2)C1=N	11.3% (inactive)
COc1ccc2sc(-c3ccccc3OC)c(-c3ccc(OCCN4CCCC4)cc3)c2c1	15.5% (inactive)
Cc1cccc(C)c1NC(=O)C(c1ccc(C(F)(F)F)cc1)n1c(=O)c(-c2ccco2)nc2ccccc21 (stereo unspecified)	80.6% (active)
Cc1nc(-c2ccccc2)sc1C(=O)/C=C/c1ccccc1	81.5% (active)
COC(=O)/C=C\C(=O)Nc1cccc([N+](=O)[O-])c1	83.5% (active)
CC(=O)Nc1ccc(C=CC(=O)c2ccc([N+](=O)[O-])cc2)cc1	84.1% (active)
Cc1cc(C)nc(S/C=C/C(=O)c2ccccc2)n1	96.8% (active)
O=c1[nH][nH]c2c1[C@H](c1ccc(Cl)cc1)O[C@H](CCc1ccccc1)C2	2.53% (inactive)
COC(=O)C1(C)NC(c2ccccc2OC)C2C(=O)N(c3ccccc3)C(=O)C21 (stereo unspecified)	-5.37% (inactive)
